High-throughput results from PubChem.
Most compounds without a hit are left out; they make up all but 2.4% or so of the library.
D2 ag-1: HTS Assay for Allosteric Agonists of the Human D2 Dopamine Receptor: Primary Screen for Agonists | HEK293 T-REx D2 cells, calcium flux agonist mode | D(2) dopamine receptor (Homo sapiens), P14416 | hit rate 0.53% among 340,000 | activation, % at 2 µM;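 active = activation over 3 SD above normal in the single-dose calcium agonist read, cut at about 30% in these data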
Target sequence (P14416 whole entry, looked up): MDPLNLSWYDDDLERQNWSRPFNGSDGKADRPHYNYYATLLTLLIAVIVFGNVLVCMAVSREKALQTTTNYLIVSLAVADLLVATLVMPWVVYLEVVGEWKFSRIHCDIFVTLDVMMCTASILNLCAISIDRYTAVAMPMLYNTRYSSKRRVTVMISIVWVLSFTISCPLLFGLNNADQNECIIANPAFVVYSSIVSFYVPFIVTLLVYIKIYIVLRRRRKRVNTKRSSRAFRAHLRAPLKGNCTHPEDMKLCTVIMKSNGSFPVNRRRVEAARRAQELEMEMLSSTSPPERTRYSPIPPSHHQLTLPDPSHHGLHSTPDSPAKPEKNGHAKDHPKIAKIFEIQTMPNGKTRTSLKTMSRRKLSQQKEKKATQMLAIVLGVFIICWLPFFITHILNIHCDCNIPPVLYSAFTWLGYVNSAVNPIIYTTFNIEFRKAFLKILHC
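Calcium-flux readout, 1 cycle/sec over 180 s following compound pin transfer, in inducible HEK293 Trex D2 cells (force-coupled); dopamine controls included. Positive calcium responses during this window marked compounds as potential agonists.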
D2 ag-2: Beta-Arrestin HTS for Positive Allosteric Modulators of the Human D2 Dopamine Receptor: Agonists | DiscoveRx PathHunter D2 beta-arrestin, luminescence, 90 min; 100% = 57 uM dopamine signal | D(2) dopamine receptor (Homo sapiens), P14416 | activation, % (no concentration beside the values) | hit rate 0.084% among 360,000; in the data active = activation above about 40%; inconclusive = between about 15% and that limit
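Agonist mode: compounds alone added to overnight-plated D2 PathHunter cells for 90 min at 37 C, with 57 uM final dopamine (EC100) defining full response. Beta-arrestin recruitment detected by chemiluminescent reagent, read after 1 h at ambient temperature.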
D2 PAM-1: HTS Assay for Positive Allosteric Modulators of the Human D2 Dopamine Receptor: Primary Screen for Potentiators | D(2) dopamine receptor (Homo sapiens), P14416 | HEK293 T-REx D2, calcium flux, EC20 dopamine potentiation | potentiation, % at 10 µM | hit rate 0.34% among 340,000 | AID 485347, 2010;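 active = potentiation over 3 SD above the plate norm, cut at about 30% in these data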
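Potentiation of an EC20 dopamine calcium response measured kinetically over 180 s, after a preceding 180 s compound-only read flagging agonists. Cells: inducible Hek293 Trex D2 line, 4000/well, cultured overnight at 30 C before dye loading.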
D2 PAM-2: Beta-Arrestin HTS for Positive Allosteric Modulators of the Human D2 Dopamine Receptor: Potentiators; D(2) dopamine receptor (Homo sapiens), P14416; hit rate 0.23% among 360,000; potentiation, % (concentration not given with the values); DiscoveRx D2 beta-arrestin cells, luminescence, 90 min; 100% = 57 uM dopamine signal; in the data active = potentiation above about 50%; inconclusive = mostly about 30% to 49%
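PathHunter D2 cells, attached overnight at 37 deg C, received compound in DMSO plus dopamine at EC20 (50 nM final) for 90 min at 37 deg C. Beta-arrestin recruitment was read as luminescence after 1 h with detection reagent at ambient temperature.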
D2 antag: HTS Assay for Allosteric Antagonists of the Human D2 Dopamine Receptor: Primary Screen for Antagonists. D(2) dopamine receptor (Homo sapiens), P14416. inhibition, % at 10 µM. hit rate 2% among 340,000. HEK293 TREx D2 cells, calcium flux, dopamine EC80; in the data active = inhibition above about 30%; inactive = below that, where a call was filed
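Inhibition of EC80 dopamine-driven calcium flux, recorded kinetically, defines activity here; cells are a tetracycline-induced HEK293 T-REx line expressing force-coupled D2.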
D3 ag: qHTS of D3 Dopamine Receptor Agonist: D3 Dopamine Receptor B-arrestin Agonist Confirmatory Assay; hit rate 4% among 2,300; Potency, µM (doses to about 76.9 µM), hits mostly activators; AID 720506, 2013; shares compounds with D2 ag-1; DiscoveRx D3 beta-arrestin cells, luminescence, 90 min; note: nearly all actives have a fitted effect of over 70% in size
D2 ag-3: qHTS of D3 Dopamine Receptor Agonist: D2 Dopamine Receptor B-arrestin Agonist Counterscreen. hit rate 5.9% among 2,300. shares compounds with D2 ag-1. AID 720507, 2013. Potency, µM (series often up to 76.9 µM), actives largely listed as activators. DiscoveRx PathHunter D2 beta-arrestin, luminescence, 90 min; response scale: percent relative to full dopamine signal; note: nearly all actives have a fitted effect of over 70% in size
A number is an active result; i = inactive; ? = inconclusive; nt = no result given. Unless noted, calls come from the whole dose curve; as a rule, active = well fitted activation curve with a large enough effect; inconclusive = small, poorly fitted or top-dose-only effect; inactive = flat fitted curve, though single readings scatter.

SMILES	D2 ag-1	D2 ag-2	D2 PAM-1	D2 PAM-2	D2 antag	D3 ag	D2 ag-3
CCOc1cccc(-c2c(C(=O)N/N=C(\C)c3cccs3)nnn2-c2nonc2N)c1	i	i	i	i	i	i	i
CC1=C(C(=O)N(C(C)C)C(C)C)CC(CC(=O)NCc2cccs2)C(=O)N1Cc1ccc(C(C)(C)C)cc1 (stereo not given)	nt	i	nt	i	nt	nt	nt
Cc1ccc(Cl)cc1N1CCN(C(=O)COCc2cc(-c3ccc4c(c3)OCO4)on2)CC1	i	nt	i	nt	nt	nt	nt
Cc1cc(N2CCN(Cc3nc(-c4ccc(F)cc4)oc3C)CC2)cc(C)n1	i	i	i	i	i	nt	nt
CC(=O)c1ccc(N2CCN(C(=O)c3ccc(-c4ccccc4)cc3)CC2)cc1	i	i	i	i	i	nt	nt
CCc1ccc(C(=O)CC2(O)C(=O)N(CCc3ccccc3)c3ccc(Cl)cc32)cc1 (stereo not given)	i	nt	i	nt	nt	nt	nt
CCCc1nn2c(C)c(-c3ccccc3)nc2s1	i	nt	nt	nt	nt	nt	nt
CCOC(=O)C1CCCN(S(=O)(=O)c2cc3c4c(c2)CC(=O)N4CCC3)C1 (stereo not given)	i	nt	nt	nt	nt	nt	nt
N#C/C(=N\Nc1ccccc1)C(N)=S	i	i	i	i	i	i	i
Cc1c(Cc2ccccc2)c(=O)oc2c(O)c(O)ccc12	54	i	i	i	34	?	i
O=C(Nc1ccc(Cl)cc1Cl)N1CCN(c2ncccn2)CC1	i	i	i	i	i	nt	nt
COc1cccc(N2CCN(C(=O)Cn3c(-c4cccs4)cc4ccccc43)CC2)c1	i	nt	i	nt	nt	nt	nt
Cc1ccc(N(Cc2cccs2)C(=O)c2ccc(Br)o2)cc1	i	nt	i	nt	nt	nt	nt
N/C(=N\OC(=O)c1ccc2ccccc2c1)c1ccccn1	i	?	i	i	i	nt	nt
Fc1ccc(F)c(CN2CCN(c3ncccn3)CC2)c1	64	78	i	64	79	?	3.2µM
COc1cc(OC)cc(C(=O)N2CCC(N3CCN(c4ccccc4)CC3)CC2)c1	43	i	i	i	37	i	i
CC(=O)Nc1sc(N/N=C\c2ccc(O)cc2)nc1-c1cccs1	i	i	i	i	i	nt	nt
CC(/C=C/c1ccccc1)=N\NC(=S)NC(C)C	31	i	i	i	i	i	i
Cc1ccc(NC(=O)CN2CCc3ccccc3C2)cc1S(=O)(=O)N(C)C	47.5	i	i	i	i	i	i
NC(=O)c1ccc(NC(=O)CN2CCN(c3ccccc3)CC2)cc1	72.5	i	i	i	62.9	?	?
C=CCOc1ccc(Br)cc1CNCC	62.0	i	i	i	67.4	i	?
COc1ccc(NC(=O)CSc2nc3ccccc3n2CC(=O)N2CCCC(C)C2)cc1 (stereo not given)	i	nt	i	nt	nt	nt	nt
Cn1c2ccccc2c(=O)c2c(=O)n(-c3ccccc3)c(C3CCCCC3)nc21	i	i	i	i	i	nt	nt
CCOc1cc(C)c(S(=O)(=O)NC2CC(C)(C)NC(C)(C)C2)cc1C	i	i	i	i	i	nt	nt
CCC(=O)N1CCc2cc(S(=O)(=O)CCC(=O)Nc3nc(C)cs3)ccc21	64.4	i	i	i	i	i	i
SMILES	D2 ag-1	D2 ag-2	D2 PAM-1	D2 PAM-2	D2 antag	D3 ag	D2 ag-3
COc1ccc(CNCCNC(=O)c2cccs2)cc1OC	60.2	i	i	i	39.5	i	i
COc1ccc(-c2noc(-c3ccc(C)cc3Cl)n2)cc1OC	i	nt	i	nt	nt	nt	nt
O=S(=O)(Nc1nc2ccccc2[nH]1)c1ccc2ccccc2c1	56.5	i	i	i	i	i	i
Cc1ccc(NC(=O)c2ncn(CCCN3CCN(c4ccccn4)CC3)n2)cc1C	nt	i	nt	i	nt	nt	nt
CCn1c(SCC(=O)c2ccccc2)nnc1-c1cccc(Cl)c1	i	nt	i	nt	nt	nt	nt
COc1cccc(CNC(=O)CCCN2C(=O)CSc3c2c(C)nn3-c2ccccc2)c1	i	nt	i	nt	nt	nt	nt
Cc1ccc(CN2CCN(C(=O)c3ccco3)CC2)cc1	66.1	69.8	i	55.5	82.5	?	4.47µM
Cc1[nH]nc2c1C(c1ccsc1)C1=C(CC(C)(C)CC1=O)N2 (stereo not given)	41.7	i	i	i	i	i	i
CCOc1ccc(/C=N/NC(=O)c2ccc(O)cc2)cc1CN1CC2CC(C1)c1cccc(=O)n1C2 (stereo not given)	nt	i	i	i	nt	i	i
CCOC(=O)c1ccc(NC(=O)c2cnc(N3CCCC3)nc2C)cc1	i	nt	i	nt	nt	nt	nt
O=C(NCCN1CCN(c2cccc(Cl)c2)CC1)C1CCCN(S(=O)(=O)c2cnc[nH]2)C1 (stereo not given)	81.3	i	i	i	81.0	?	?
O=C(Cc1ccc(NC(=O)N2CCSc3ncccc32)cc1)NCc1ccccc1	i	nt	i	nt	nt	nt	nt
CCOc1ccccc1N1CCN(Cc2cccc(OC)c2O)CC1	45	i	i	i	68	i	i
Cc1ccc(S(=O)(=O)N2CCN(C(=O)COC(=O)/C=C/c3ccc(F)cc3)CC2)c(C)c1	i	i	i	i	i	nt	nt
COCC1CCN(Cc2c(C(=O)N3CCN(C4CCCCC4)CC3)nc3ccccn23)C1 (stereo not given)	i	i	i	i	i	nt	nt
COCCN(CC(=O)Nc1cccc(C)c1C)C(=O)c1ccc2c(c1)OCO2	i	i	i	i	i	nt	nt
Nc1ccc(C(=O)N/N=C/c2cccc(Oc3ccccc3)c2)cc1	i	i	i	i	31.2	i	i
Cc1ccc(NC(=O)c2oc3ccc(S(=O)(=O)N4CCCCC4)cc3c2C)c(C)c1	i	nt	i	nt	nt	nt	nt
Cc1c(Cl)cccc1-n1ncc(C(=O)N2CCc3ccccc3C2)c1C1CCN(C(=O)OC(C)(C)C)CC1	i	nt	nt	nt	nt	nt	nt
CNC(=S)Nc1cc2oc3ccccc3c2cc1OC	57	i	i	i	i	i	i
c1ccc(OCCN2CCOCC2)cc1	38	i	i	i	i	i	i
COc1cccc(CNC(=O)CCCN2C(=O)CCn3nc(-c4cccn4C)cc32)c1	nt	nt	i	nt	nt	nt	nt
Fc1ccc(C2=NC(c3cccc(C(F)(F)F)c3)=Nc3ccccc3N2)cc1	nt	nt	i	nt	nt	nt	nt
